Screening data from PubChem.
SENP8 block-1: SENP8 (human) protease inhibition | Q96LD8 | AID 602440 | 360,000 compounds, 0.64% hits | recombinant SENP8, Nedd8 substrate fluorescence | inhibition, % at 20 µM; in the data active means inhibition mostly above about 40%, no sharp cut-off; inactive means mostly below about 27%
AHR act: human AHR activation; P35869; AHR-responsive luciferase reporter cells, luminescence; activation, % at 5 µM; 320,000 compounds, 2.5% hits; in the data active means activation above about 47%;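 further: 0% = vehicle wells and 100% = reference agonist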
SENP6 inh: blocks the human protease SENP6; Q9GZR1; Recombinant SENP6 catalytic domain, aminoluciferin luminescence; inhibition, % at 10 µM; 330,000 compounds, 1.8% hits;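 active means inhibition above about 50% at the single tested dose, limit read from the data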;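 further: plate controls were DMSO wells with enzyme for no effect and DMSO wells lacking enzyme for full effect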
Target sequence (Q9GZR1 628-1112 limits assumed): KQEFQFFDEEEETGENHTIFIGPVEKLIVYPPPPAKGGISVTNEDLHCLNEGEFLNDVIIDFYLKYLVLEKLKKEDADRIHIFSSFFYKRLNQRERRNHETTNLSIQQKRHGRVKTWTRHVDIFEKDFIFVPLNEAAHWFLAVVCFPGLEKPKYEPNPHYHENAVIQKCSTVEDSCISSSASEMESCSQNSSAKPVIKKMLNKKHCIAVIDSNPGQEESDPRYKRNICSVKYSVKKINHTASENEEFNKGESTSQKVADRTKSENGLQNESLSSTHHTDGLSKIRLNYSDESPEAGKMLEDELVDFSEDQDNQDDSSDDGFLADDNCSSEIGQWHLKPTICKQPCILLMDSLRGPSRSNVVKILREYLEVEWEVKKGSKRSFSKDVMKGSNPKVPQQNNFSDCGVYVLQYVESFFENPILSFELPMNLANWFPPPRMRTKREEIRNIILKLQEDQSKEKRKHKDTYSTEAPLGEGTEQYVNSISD
SENP8 block-2: inhibitors of human SENP8 protease. Q96LD8. purified SENP8, Z-RLRGG-aminoluciferin cleavage, luminescence. inhibition, % at 10 µM. 330,000 compounds, 1.2% hits; in the data active means inhibition above about 50%
EBI2 block: blocks human EBI2 receptor beta-arrestin signaling; P32249; EBI2 beta-arrestin recruitment, luminescence, 7a,25-OHC stimulated; inhibition, % at 5 µM; 360,000 compounds, 0.81% hits; AID 651636; in the data active means inhibition above about 38%;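 further: enzyme fragment complementation signal reports receptor beta-arrestin coupling in cells; 0% = agonist plus DMSO wells and 100% = wells without agonist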
SENP7 block: SENP7 protease inhibition. 330,000 compounds, 1.5% hits. recombinant SENP7, Z-RLRGG-aminoluciferin luminescence, 40 min. inhibition, % at 5 µM. AID 434973;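 active means inhibition above about 50% at the single test dose, limit read from the data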;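 further: plate controls were DMSO with enzyme for no effect and no enzyme buffer wells for full effect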
AHR act cf: human AHR activation, confirmation; AID 2845; human cells, AHR-responsive luciferase reporter, luminescence; activation, % at 9 µM; shares compounds with AHR act; 2,300 compounds, 87% hits; in the data active means activation above about 49%;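 further: HepG2 hepatoma cells carrying a DRE-driven firefly luciferase reporter; 0% = vehicle wells and 100% = reference agonist wells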
PXR counter: PXR activation, counter-screen for AHR activators | shares compounds with AHR act | cell-based PXR reporter, luciferase luminescence | activation, % at 11.6 µM | 2,300 compounds, 88% hits | AID 434939; in the data active means activation above about 11%;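 further: human hepatoma DPX-2 cells expressing full-length human PXR; 0% = DMSO and 100% = reference agonist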
* hit, by the source's call; / = not tested or not shown. Rows were chosen to be rich in hits. Some 5% of all compounds tested hit in one or more screens of this group.

SMILES	SENP8 block-1	AHR act	SENP6 inh	SENP8 block-2	EBI2 block	SENP7 block	AHR act cf	PXR counter
COc1cccc2[nH]c3c(N4CCCC(C)C4)ncnc3c12 (stereo unspecified)	-274	81*	3	-5	4	-17	97*	69*
CCCCn1nnnc1C(c1ccccc1)N1CCN(c2cccc(C(F)(F)F)n2)CC1 (stereo unspecified)	-26	/	/	/	7	/	/	/
CCN(CC)S(=O)(=O)c1ccc(Cl)c(C(=O)OC2CC(C)OC2=O)c1 (stereo unspecified)	15	1	1	4	-7	-4	/	/
O=C1N/C(=N\N=C\c2ccco2)SC1Cc1ccccc1[N+](=O)[O-] (stereo unspecified)	22	83*	1	2	-15	0	71*	28*
COc1ccc(-c2noc([C@@H]3O[C@H](CO)[C@H](O)[C@H](O)[C@H]3O)n2)cc1OC	9	/	/	/	-3	/	/	/
Nc1n[nH]c(C2CC2)c1N=Nc1ccc(Cl)cc1	24	81*	-11	-4	-1	1	101*	9
Cc1cnc(NC(=O)CCCc2nc3ccccc3s2)s1	5	271*	-10	-1	2	0	41	134*
COc1ccc(NC(=O)Nc2cccnc2)c(OC)c1	11	91*	-9	-1	-8	5	115*	12*
Nc1c(C(=O)c2ccccc2)oc2ccccc12	8	112*	-2	-20	-7	-7	140*	24*
COc1ccc(NC(=O)c2ccc(-c3ccc([N+](=O)[O-])cc3)o2)cc1	17	7	-18	-4	12	-9	/	/
Cc1ccc(C(=O)C(C)OC(=O)Cn2cnc3c2c(=O)n(C)c(=O)n3C)cc1 (stereo unspecified)	17	1	-2	-2	-12	-8	/	/
O=[N+]([O-])c1ccc(NCCc2ccccc2)c(Br)c1	21	114*	-10	-8	-5	-3	104*	12*
Clc1ccc2[nH]c3c(N4CCC5(CC4)OCCO5)ncnc3c2c1	/	99*	-13	-8	/	11	56*	33*
Cc1cccc(N2C(=O)CN=C2Nc2nc(C)cc(C)n2)c1	20	92*	-11	2	-13	4	82*	25*
O=C(Nc1ccccc1Oc1ccccc1)c1ccccc1F	29	119*	3	-11	-6	6	131*	20*
O=C(O)c1ccccc1C(=O)NNc1ccc(Cl)cc1	4	40	-16	6	4	8	/	/
Cc1cc(Nc2ccc(Cl)cc2)n2nnnc2n1	-20	143*	-10	-10	-5	-2	91*	14*
Cc1ccc(N(C(=O)c2ccc(S(=O)(=O)N3CCCC3)cc2)C2C=CS(=O)(=O)C2)cc1 (stereo unspecified)	2	-2	-2	5	3	-3	/	/
CC(NC(=O)c1c(F)cccc1Cl)c1ccc(-n2ccnc2)cc1 (stereo unspecified)	-3	127*	-20	-4	-6	-11	64*	19*
Cc1ccc(S(=O)(=O)NCCOc2cc(C)ccc2C)cc1	1	2	-4	-1	10	5	/	/
CSc1ccccc1C(=O)Nc1cc(C)cc(C)c1	28	18	19	-5	-3	3	/	/
O=C(Nc1ccc2c(c1)OCO2)c1ccc2c(c1)OCO2	9	91*	86*	67*	-8	85*	19	18*
COc1cc(S(=O)(=O)N2CCN(C(=O)c3cccs3)CC2)ccc1NC(C)=O	22	/	/	/	0	/	/	/
CN(C)C=Nc1ccc2nn(-c3ccccc3)nc2c1	-329	109*	41	18	8	42	117*	17*
COc1cc2oc3ccccc3c(=O)c2cc1OC	-206	4	-3	11	-1	2	/	/
CN(CC(=O)Nc1ccc(F)cc1)C(=O)COC(=O)CN1C(=O)NC2(CCCC2)C1=O	-2	3	-4	-4	-13	-2	/	/
